Experiment [1] can be described thus: optical density shifts of acrAB sulA E. coli – strain DRC41, OD650, 48 h, E. coli filamentation inducer project, primary screen (AID 1152).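 Also: E. coli MC1000 strain DRC41 lacking acrAB efflux pump and sulA.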 The conditions noted are these: higher = more signal, called active from +8 up or from −8 down.
A short description of experiment [2]: probe aLefty1 binding on compound microarray – biochemical, small-molecule microarray, 635/667 nm fluorescence, primary screen (AID 1153).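 Also: score merges spot fluorescence with signal-to-noise ratio from the scanned slide images.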 The settings on record: higher = more signal.
Experiment [3] in a line: plasmodial surface anion channel blockers, osmotic lysis – cell-based, P. falciparum Indochina, OD700, 1 h, primary screen (AID 1154). The settings on record: P. falciparum Indochina infected RBC osmotic lysis, higher = more signal, called active from +8 up or from −8 down.
A short description of experiment [4]: plasmodial surface anion channel blockers, osmotic lysis – cell-based, P. falciparum Indochina, OD700, 2 h, primary screen (AID 1155).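 Also: lysis reports solute entry through the parasite surface anion channel PSAC.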 The settings on record: P. falciparum Indochina infected erythrocytes, higher = more signal, called active from +8 up or from −8 down.
The nature of experiment [5]: changes in parasitized red cell lysis, either direction – P. falciparum Indochina, OD700, 3 h, PSAC antagonist project, primary screen (AID 1156). The settings on record: P. falciparum-infected erythrocytes, osmotic lysis, higher = more signal, called active from +8 up or from −8 down.
The nature of experiment [6]: plasmodial surface anion channel blockers, osmotic lysis – cell-based, P. falciparum Indochina, OD700, 18 h, primary screen (AID 1157). The settings on record: P. falciparum Indochina infected erythrocytes, osmotic lysis OD700, 18 h; higher = more signal, called active from +8 up or from −8 down.
Experiment [7] is described as follows: S6 kinase pathway phospho-S6 level changes – cell-based, A549, cytoblot, luminescence, serum-stimulated, primary screen (AID 1158).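 Also: serum-stimulated A549 lung adenocarcinoma cells; signal is phosphorylated S6 detected by cytoblot immunostaining with HRP secondary.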 The conditions noted are these: 5 h, higher = more signal.
The target in experiment [8] is NADPH oxidase 2 (Homo sapiens) (UniProt P04839). Put plainly: compounds shifting NOX2 Amplex Red fluorescence – cell-based, HEK293-NOX2, PMA-stimulated, NOX inhibitor project, primary screen (AID 1159). Also: test concentration not given here. The settings on record: 45 min, higher = more signal, called active from +8 up or from −8 down.
Experiment [9] concerns the target NADPH oxidase 4 (Homo sapiens) (UniProt Q9NPH5). In words: compounds shifting NOX4 Amplex Red fluorescence – cell-based, HEK293-NOX4, tetracycline-induced, NOX inhibitor project, primary screen (AID 1160). The conditions noted are these: HEK293-NOX4, Amplex Red H2O2 fluorescence, 45 min; higher = more signal, called active from +8 up or from −8 down.
Experiment [10] concerns the target NADPH oxidase 5 (Homo sapiens) (UniProt Q96PH1). In words: compounds shifting NOX5 Amplex Red fluorescence – cell-based, HEK293-NOX5, NOX inhibitor project, primary screen (AID 1161). The settings on record: HEK293-NOX5, ionomycin, 45 min, higher = more signal.
A short description of experiment [11]: compound effects on lung adenocarcinoma cell viability – A549, calcein-AM fluorescence, 48 h, basal, profiling panel (AID 1162). Also: test concentration not given here. The conditions noted are these: higher = more signal.
The nature of experiment [12]: compound effects on differentiated 3T3-L1 adipocyte viability – cell-based, 3T3-L1 adipocytes, calcein-AM fluorescence, 48 h, basal, profiling panel (AID 1163). Also: test concentration not given here. The conditions noted are these: 3T3-L1 adipocytes viability, higher = more signal.
A short description of experiment [13]: compound effects on hepatocellular carcinoma cell viability – HepG2, calcein-AM fluorescence, 48 h, basal, profiling panel (AID 1164). Also: test concentration not given here. The settings on record: higher = more signal.
A short description of experiment [14]: compound effects on multiple myeloma cell viability – MM1S, calcein-AM fluorescence, 48 h, basal, profiling panel (AID 1165).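 Also: viability of MM1S multiple myeloma cells under basal unstimulated conditions; test concentration not given here.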 The settings on record: higher = more signal.
Experiment [15] in a line: calcein-AM signal in unstimulated myeloma cells – cell-based, calcein-AM fluorescence, 48 h, PK04 Diversity Set, profiling panel (AID 1166).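 Also: cells grown under basal conditions without added stimulus; test concentration not given here.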 The settings on record: RPMI8226 myeloma viability, higher = more signal.
The nature of experiment [16]: JC-1 mitochondrial signal, unstimulated HepG2 cells – cell-based, JC-1 fluorescence, 24 h, 100 nL compound, profiling panel (AID 1167). Also: test concentration not given here. The conditions noted are these: HepG2 mitochondrial potential, higher = more signal.
The nature of experiment [17]: JC-1 mitochondrial signal, unstimulated adipocytes – cell-based, JC-1 fluorescence, 3T3-L1 adipocytes, 24 h, 100 nL compound, profiling panel (AID 1168). Also: test concentration not given here. The settings on record: JC-1 mitochondrial fluorescence, higher = more signal, called active from +8 up or from −8 down.
Experiment [18] is described as follows: JC-1 mitochondrial signal, unstimulated myeloma cells – cell-based, JC-1 fluorescence, RPMI8226, 24 h, 100 nL compound, profiling panel (AID 1169). Also: test concentration not given here. The conditions noted are these: JC-1 mitochondrial potential fluorescence, higher = more signal.
The nature of experiment [19]: JC-1 mitochondrial signal, unstimulated MM1S myeloma – cell-based, JC-1 fluorescence, 24 h, 100 nL compound, profiling panel (AID 1170). Also: test concentration not given here. The conditions noted are these: MM1S mitochondrial potential, higher = more signal.
Experiment [20] is described as follows: resazurin metabolic signal in A549 cells – cell-based, resazurin fluorescence, 24 h, PK04 Diversity Set, profiling panel (AID 1171). Also: test concentration not given here. The settings on record: A549 viability, higher = more signal, called active from +8 up or from −8 down. Background: Alamar Blue is a resazurin reagent that responds to reducing activity.

Calls of active or inactive are those of the source.

NADPH oxidase 5 (Homo sapiens), sequence (Q96PH1 whole entry, looked up): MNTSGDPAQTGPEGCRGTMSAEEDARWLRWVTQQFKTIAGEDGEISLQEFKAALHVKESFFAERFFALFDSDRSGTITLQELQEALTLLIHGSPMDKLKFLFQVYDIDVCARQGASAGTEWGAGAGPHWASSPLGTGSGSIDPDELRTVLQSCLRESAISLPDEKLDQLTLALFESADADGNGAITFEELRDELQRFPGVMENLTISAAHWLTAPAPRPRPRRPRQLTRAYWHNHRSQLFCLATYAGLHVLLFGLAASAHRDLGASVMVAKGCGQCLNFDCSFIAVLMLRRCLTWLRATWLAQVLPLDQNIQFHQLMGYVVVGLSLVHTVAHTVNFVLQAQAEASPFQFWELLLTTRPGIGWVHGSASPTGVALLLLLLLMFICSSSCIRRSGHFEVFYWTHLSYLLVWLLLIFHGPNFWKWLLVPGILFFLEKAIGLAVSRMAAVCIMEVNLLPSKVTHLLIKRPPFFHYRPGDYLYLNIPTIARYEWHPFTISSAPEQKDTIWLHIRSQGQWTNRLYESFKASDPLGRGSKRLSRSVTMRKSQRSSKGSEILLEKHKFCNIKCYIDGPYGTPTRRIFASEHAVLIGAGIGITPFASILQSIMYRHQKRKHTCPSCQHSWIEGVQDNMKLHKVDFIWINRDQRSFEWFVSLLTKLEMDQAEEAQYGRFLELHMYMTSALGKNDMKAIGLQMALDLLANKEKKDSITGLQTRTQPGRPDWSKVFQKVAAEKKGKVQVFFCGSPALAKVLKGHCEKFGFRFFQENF
NADPH oxidase 2 (Homo sapiens), sequence (P04839 whole entry, looked up): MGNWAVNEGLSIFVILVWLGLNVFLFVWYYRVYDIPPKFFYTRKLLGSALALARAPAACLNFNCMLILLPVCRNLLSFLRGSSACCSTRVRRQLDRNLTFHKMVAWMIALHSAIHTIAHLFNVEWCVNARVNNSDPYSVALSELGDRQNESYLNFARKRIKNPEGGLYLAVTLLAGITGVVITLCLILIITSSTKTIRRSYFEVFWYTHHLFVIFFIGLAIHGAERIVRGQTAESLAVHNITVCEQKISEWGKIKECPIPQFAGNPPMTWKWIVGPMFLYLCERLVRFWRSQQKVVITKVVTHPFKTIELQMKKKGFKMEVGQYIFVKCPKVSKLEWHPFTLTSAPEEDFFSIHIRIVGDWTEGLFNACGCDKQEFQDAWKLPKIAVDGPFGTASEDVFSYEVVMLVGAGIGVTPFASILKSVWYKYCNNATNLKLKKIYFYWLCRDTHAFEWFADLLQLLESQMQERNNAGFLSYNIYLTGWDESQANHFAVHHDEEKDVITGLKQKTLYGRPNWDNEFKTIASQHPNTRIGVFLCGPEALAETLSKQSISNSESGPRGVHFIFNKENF
NADPH oxidase 4 (Homo sapiens), sequence (Q9NPH5 whole entry, looked up): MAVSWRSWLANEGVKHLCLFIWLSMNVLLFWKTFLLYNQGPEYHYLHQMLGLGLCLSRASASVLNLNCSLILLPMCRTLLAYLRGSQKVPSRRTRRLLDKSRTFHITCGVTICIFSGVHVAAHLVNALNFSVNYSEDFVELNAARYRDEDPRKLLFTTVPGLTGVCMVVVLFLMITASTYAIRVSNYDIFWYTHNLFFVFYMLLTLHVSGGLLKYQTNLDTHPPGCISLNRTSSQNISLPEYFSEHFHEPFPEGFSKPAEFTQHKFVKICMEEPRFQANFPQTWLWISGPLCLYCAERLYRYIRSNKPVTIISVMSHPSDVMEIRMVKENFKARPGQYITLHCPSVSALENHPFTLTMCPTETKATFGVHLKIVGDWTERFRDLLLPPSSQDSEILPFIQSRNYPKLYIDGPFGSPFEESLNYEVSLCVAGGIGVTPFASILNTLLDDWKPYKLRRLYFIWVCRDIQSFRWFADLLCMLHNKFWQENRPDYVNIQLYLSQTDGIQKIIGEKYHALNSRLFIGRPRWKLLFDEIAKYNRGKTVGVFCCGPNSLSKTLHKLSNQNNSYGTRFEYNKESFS

On to `Cc1cc2c(nc1C)CCCN2CC(C)ON=C1[C@H]2CCn3c(=O)n(-c4ccccc4)c(=O)n3[C@H]2[C@H](O)[C@@H]2O[C@H]12` (stereo not given in full), for which the z-score in [1] is -1.46 (inactive); in [3] it was 1.21 (inactive); in experiment [4], 0.283 (inactive); in experiment [5] it was 1.27 (inactive); in [6] it was 0.513 (inactive); in experiment [7], -0.415. Further, the z-score in experiment [8] is -0.435 (inactive); in experiment [9], -0.00359 (inactive); in experiment [10] it was -0.832; in experiment [11], -0.457; in experiment [12], 0.0888; in experiment [13] it was -0.56. For the same compound, the z-score in [14] is -1.83; in experiment [15] it was -0.0008; in experiment [16] it was -0.788; in experiment [17], -1.38 (inactive); in experiment [18], 0.477; in [19], 0.327. For the same compound, the z-score in [20] was -0.702 (inactive). Moreover, the composite z-score in experiment [2] was determined as 0.0037.
Consider `C#C[C@@H]1Oc2ccccc2S(=O)(=O)N2CCC[C@H]12`, for which the z-score was -1.16 (inactive) in experiment [1]; 0.217 (inactive) in [3]; 0.676 (inactive) in experiment [4]; -0.0722 (inactive) in experiment [5]; 0.107 (inactive) in experiment [6]; -0.222 in [7]. Besides, the z-score in experiment [8] is 0.0921 (inactive); in experiment [9] it was -1.48 (inactive); in [10], -0.194; in experiment [11] it was -0.244; in experiment [12], -0.0897; in experiment [13] it was -0.48. Besides, the z-score in experiment [14] was 0.0671; in [15] it was -1.71; in [16], -0.998; in [17], 0.121 (inactive); in [18] it was 0.51; in experiment [19] it was 0.193. In addition, the z-score in experiment [20] was -0.884 (inactive). Moreover, the composite z-score in experiment [2] worked out at 0.149.
For the compound `C=CC[C@@H]1C=C[C@H](ON=C[C@@H](OC)[C@H](C)C=CCC(=O)OC)[C@@H](CO)O1`, the z-score in [1] is 0.324 (inactive); in experiment [3] it was 0.815 (inactive); in experiment [4], 1.25 (inactive); in [5], -0.335 (inactive); in experiment [6], 0.465 (inactive); in [7], -0.782. In addition, the z-score was -0.022 (inactive) in [8]; -0.102 (inactive) in experiment [9]; -0.255 in [10]; 0.812 in [11]; -0.933 in experiment [12]; 0.623 in [13]. Further, the z-score is 0.486 in experiment [14]; -0.939 in experiment [15]; -0.0676 in experiment [16]; -0.862 (inactive) in experiment [17]; 0.461 in experiment [18]; -0.448 in [19]. Besides, the z-score in experiment [20] is -0.498 (inactive). The composite z-score in [2] was found to be 0.0533.
In the case of `CC(C)c1ccc(NN2C(C(O)c3ccc4c(c3)OCO4)C=CC3C(=O)N(c4ccccc4)C(=O)C32)cc1` (stereo not given), the z-score in [1] is -0.481 (inactive); in experiment [3] it was 1.76 (inactive); in [4], 1 (inactive); in experiment [5], 0.126 (inactive); in [6] it was 0.778 (inactive); in [7], -0.467. In addition, the z-score is -0.488 (inactive) in experiment [8]; -0.912 (inactive) in [9]; -0.752 in experiment [10]; -0.842 in [11]; -0.293 in [12]; 0.367 in [13]. Further, the z-score is -0.911 in experiment [14]; -0.369 in experiment [15]; -1.53 in experiment [16]; -0.462 (inactive) in experiment [17]; 0.337 in [18]; 0.186 in experiment [19]. Moreover, the z-score in experiment [20] was -0.616 (inactive). This compound had a composite z-score in experiment [2] of -0.0593.
In the case of `Cc1ccc(F)cc1S(=O)(=O)N[C@@H]1CCN(Cc2ccc(CC(C)C)cc2)C1`, the z-score in [1] was -19.2 (active); in experiment [3] it was 2.71 (inactive); in [4], 0.63 (inactive); in [5], 0.233 (inactive); in experiment [6] it was 0.916 (inactive); in experiment [7], -0.647. Also, the z-score was -0.0569 (inactive) in [8]; -1.44 (inactive) in experiment [9]; -4.02 in experiment [10]; -0.815 in [11]; -0.537 in [12]; -1.8 in experiment [13]. Moreover, the z-score in experiment [14] was -3.34; in experiment [15] it was -3.56; in experiment [16], -1.08; in [17] it was -0.545 (inactive); in experiment [18], -1.14; in experiment [19] it was -2.19. Moreover, the z-score in experiment [20] was 0.0665 (inactive). In experiment [2], this compound showed a composite z-score of -0.146.

(Values after PubChem BioAssay.)
